High-throughput results (PubChem BioAssay)
A selection: hits, their analogues and other compounds. The true share with any hit is near 6.1%.
D3 antag: blocks the human D3 dopamine receptor. P35462. D3R cells, DiscoveRx beta-arrestin luminescence, antagonist mode; active compounds read low. max response, negative = inhibition, %. actives 2.5% (n = 360,000); in the data active means max response below about -50%; further: on the % scale 0 is the no-effect control and ±100 the full control effect
Target sequence (P35462 whole entry, looked up): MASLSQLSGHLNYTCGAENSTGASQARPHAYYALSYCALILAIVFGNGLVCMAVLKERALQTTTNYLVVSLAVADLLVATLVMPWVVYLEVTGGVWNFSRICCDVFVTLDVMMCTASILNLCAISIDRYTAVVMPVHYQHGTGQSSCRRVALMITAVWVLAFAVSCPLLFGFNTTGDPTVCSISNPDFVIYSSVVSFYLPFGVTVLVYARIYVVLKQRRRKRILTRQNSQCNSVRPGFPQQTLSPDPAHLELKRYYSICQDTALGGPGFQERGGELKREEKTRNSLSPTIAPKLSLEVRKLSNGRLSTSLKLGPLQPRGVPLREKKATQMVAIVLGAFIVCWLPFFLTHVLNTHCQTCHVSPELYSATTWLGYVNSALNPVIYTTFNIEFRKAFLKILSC
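Cells plated overnight at 1500 cells/well, then exposed to library compounds with dopamine controls for 90 minutes at 37 degrees C. DiscoveRx reagent added for 30–60 minutes at room temperature; luminescence read, quantitative HTS format.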
D1 PAM: enhances dopamine response at the human D1 receptor; actives 0.036% (n = 360,000); potentiation, % at 10 µM; HEK293 TREx D1 cells, calcium flux, dopamine EC20 potentiation; AID 504651; in the data active means potentiation above about 30%; further: 0% is about no effect
DRD3 agonist: agonists of human D3 dopamine receptor; P35462; D3R DiscoveRx beta-arrestin cells, luminescence, 90 min; max activation, %; actives 0.58% (n = 410,000); AID 652048; in the data active means max activation above about 30%; further: 0% is about no effect
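Agonist mode: compounds and dopamine controls were applied to plated cells for 90 min at 37 degrees C after an overnight attachment at 1500 cells/well. Luminescent read-out followed 30 - 60 minutes at room temperature with DiscoveRx detection reagent.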
D1 agonist: agonists of human D1 dopamine receptor. HEK293 T-REx D1 cells, calcium flux, agonist mode. activation, % at 2 µM. actives 1% (n = 360,000). AID 504660; in the data active means activation above about 30%; further: 0% is about no effect
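Agonism was scored from calcium flux recorded over 180 s (1 read/s) after pintool compound addition, following a 10-cycle baseline. Cells were inducible force-coupled HEK293 TREx D1, plated overnight at 30 C and loaded with no-wash calcium dye.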
D1 antagonist: human D1 dopamine receptor antagonism; P21728; HEK293 TREx D1 cells, calcium flux, dopamine EC80; active compounds read low; activity change, negative = inhibition, % at 10 µM; actives 3.2% (n = 360,000); AID 504652; in the data active means activity change below about -30%; further: on the % scale 0 is the no-effect control and ±100 the full control effect
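Tetracycline-induced HEK293 T-REx cells with force-coupled D1 receptor were loaded with a no-wash calcium dye. Compound was added after a 10 s baseline and read kinetically for 180 s; EC80 dopamine was then added and calcium flux followed another 180 s.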
ERG Ets-DNA blk: inhibitors of human ERG Ets domain-DNA interaction | P11308 | fluorescence polarization, His-ERG Ets domain / labelled DNA | Potency, µM (titrated, usually from 76.9 µM), for the others: top-dose FP activity, negative = inhibition, actives largely listed as inhibitors | actives 0.028% (n = 370,000) | AID 624246; active means well fitted inhibition curve with a large enough effect in the polarisation, with a control signal flat; the % refers to the polarisation;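 further: polarization taken with two DNA probes labelled with fluorescein and Texas red; potency means the concentration at half of the fitted maximal effect; % of control where 0% means no effect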
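His-tagged ERG Ets domain (1 uM in the protein solution; 300mM KCl, 50mM Tris-HCl, 1mM EDTA, 1mM DTT, pH 7.5) received compound, then a probe mix of 5 nM fluorescein-DNA and 100nM Texas-615-DNA. Fluorescence polarization was read for both dyes.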
* = called active by the depositor; ? = inconclusive; . = not tested or not shown; ! = not confirmed by another sample; [ ] = dose if it differs, or a comment.

SMILES | D3 antag | D1 PAM | DRD3 agonist | D1 agonist | D1 antagonist | ERG Ets-DNA blk
COc1cc(NC(=S)NCc2cccnc2)c(OC)cc1Cl | 0 | 0 | -13 | 2 | -21 | -7%
CCOc1ccc(Nc2cc(C(=O)NCc3ccccc3Cl)c3ccccc3n2)cc1 | . | 2 | -3 | -1 | -10 | -6%
COc1ccc(C(=O)NCC(c2ccc(N(C)C)cc2)N2CCCC2)c(OC)c1 (stereo unspecified) | . | 2 | -20 | -1 | -8 | 3%
COc1ccc(-c2nnn(CC(=O)NC(=O)NC3CCCCC3)n2)cc1OC | -8 | 0 | -1 | -1 | -18 | 1%
Cn1cc(S(=O)(=O)N2CCCC2)cc1C(=O)NCc1ccc(Cl)cc1 | 34 | -6 | 6 | 2 | -33* | -10%
CCOc1ccc(S(=O)(=O)NCCC(=O)OCN2C(=O)c3ccccc3C2=O)cc1 | 18 | 4 | 0 | 3 | -8 | -4%
O=C(O)CN(CC(=O)O)CC(=O)O | -73* | . | -46 | . | . | 8%
CSC1=N/C(=C/c2ccc(-n3cncn3)cc2)C(=O)N1 | 11 | -2 | 19 | 1 | -9 | 26%
COc1ccc(NC(=O)COC(=O)c2ccc(OCc3ccc(Cl)cc3Cl)c(OC)c2)c(OC)c1 | 13 | 6 | 3 | 6 | 15 | -3%
Cc1cccc(/C=C2\Sc3ccc(C(=O)N4CCCCC4)cc3N(C)C2=O)c1 | -10 | 0 | -2 | 3 | -38* | 13%
Cc1cccc(NS(=O)(=O)c2ccc(C(=O)NCC(c3ccco3)N3CCCCC3)cc2)c1C (stereo unspecified) | 0 | 3 | -3 | 10 | -5 | 8%
Cc1nn(CCCC(=O)NCCc2ccc(Cl)cc2)c(=O)c2nn(-c3ccccc3)c(C)c12 | 12 | -3 | -1 | -1 | -33*! | -1%
CCOc1cc(-c2noc(CCC(=O)NCC3CCCO3)n2)ccc1OC (stereo unspecified) | -7 | 0 | -6 | -1 | 0 | -1%
Cc1cccc(OCC(=O)Nc2ccc3c(c2)OCCO3)c1 | 24 | 1 | 1 | 4 | 11 | -1%
Cc1cccc(NC(=O)CCN2CCN(C/C=C/c3ccccc3)CC2)c1 | -64* | -2 | 7 | 10 | -10 | 7%
C[C@H]1CN([C@@H](C)CO)C(=O)CCCn2nncc2CO[C@H]1CN(C)S(=O)(=O)c1ccc2ccccc2c1 | -18 | . | 3 | . | . | .
CN(Cc1cn(Cc2cccc(C(F)(F)F)c2)nn1)C1CN(Cc2cn(Cc3cccc(C(F)(F)F)c3)nn2)S(=O)(=O)C1 (stereo unspecified) | -28 | . | -6 | . | . | .
Cc1cc(C)c(S(=O)(=O)N2CCN(C(=O)c3c(C)nn(-c4ccccc4)c3Cl)CC2)c(C)c1 | 5 | . | 4 | . | . | 11%[15.4 µM]
O=C(c1ccc(CN2CCc3ccccc3C2)cc1)N1CCN(c2ccc(F)cc2)CC1 | -65* | . | -9 | . | . | -6%
Cc1ccccc1OCCC(=O)OCC(=O)NCCNC(=O)COC(=O)CCOc1ccccc1C | -16 | -5 | 8 | 14 | -43* | -6%
Cc1ccc(OCCSc2nc(-c3ccccc3C)nc3cc(=O)[nH]n23)cc1Cl | . | -6 | 3 | 26 | -62* | 5%
CCc1c(C)sc(NC(=O)c2cc(C3CC3)on2)c1C#N | 5 | -3 | -2 | 0 | -37* | -1%
CC(C)NC(=O)CSc1nnc(-c2ccco2)n1N | 18 | -7 | -3 | -2 | -67* | -6%
COc1ccc(Cl)cc1C(=O)NCCN(C)C | -72* | -5 | -4 | 3 | 7 | -3%
COc1ccc(-c2cc(=O)c3c(OC)c(OC)c(OC)c(OC)c3o2)cc1OC | 41 | -3 | 40* | 1 | 3 | 2%
SMILES | D3 antag | D1 PAM | DRD3 agonist | D1 agonist | D1 antagonist | ERG Ets-DNA blk
CC(=O)c1c(C)[nH]c(C(=O)Nc2cccc(S(=O)(=O)N(C)c3ccccc3)c2)c1C | 24 | -5 | -2 | 7 | -44* | 15%
COc1cc(CNCc2cccc3ccccc23)cc(OC)c1 | ? | -8 | -4 | 17 | 0 | -1%
CCn1c(=O)c2ccccc2n(Cc2cccc(C)c2)c1=O | -14 | -7 | -3 | -1 | -32* | -11%
O=C(NCCCl)c1ccc(OCc2ccccc2)cc1Cl | 8 | -5 | 3 | 57* | -10 | -4%
CCN(CC)S(=O)(=O)c1cc(C(=O)Nc2ccncc2)ccc1Cl | -14 | -7 | -12 | 20 | -31* | .
NS(=O)(=O)c1ccc(CCNC(=O)c2ccc(NS(=O)(=O)c3ccc4[nH]c(=O)[nH]c4c3)cc2)cc1 | 15 | -8 | 1 | 1 | -3 | .
Oc1ccc(Cl)cc1CNCc1ccc(Cl)cc1 | ? | 1 | -27 | 21 | 18 | -1%
Cc1onc(-c2c(Cl)cccc2Cl)c1C(=O)c1c[nH]c(C(=O)NCCCN2CCOCC2)c1 | -54* | -1 | -1 | 4 | -18 | -9%
CCOC(=O)c1c(C)[nH]c(C(=O)OCC(=O)Nc2sc(C(=O)N(C)C)c(C)c2C(=O)OCC)c1C | 66 | 0 | 0 | 0 | 4 | 9%
O=C(COc1ccccc1)OCC(=O)N1CCCc2ccccc21 | 6 | -14 | 2 | 1 | -3 | 10%
COC(=O)[C@H](CCSC)NC(=O)NC1CCN(Cc2ccccc2)CC1 | -13 | -8 | -9 | 3 | -2 | 0%
COc1ccc(S(=O)(=O)N2CCN(Cc3cccc(Cl)c3)CC2)cc1 | ? | -2 | -15 | 1 | -39* | -5%
COc1ccc(C(=O)NCc2ccncc2)cc1S(=O)(=O)N1CCOCC1 | 10 | . | -10 | 4 | -48* | -4%
Cc1ccc(Cl)cc1-n1ncc2c(NCCCc3ccccc3)ncnc21 | . | -3 | 2 | 8 | -36* | 0%
O=C(CN1CCC(n2nnc3cc(C(F)(F)F)ccc32)CC1)N1CCc2ccccc21 | -26 | -1 | -15 | 1 | -3 | .
Cc1ccc(-c2nc3sc(CCNC(=O)c4ccco4)c(C)n3n2)cc1 | . | -2 | 40* | 0 | . | 1%
CCN(C(=O)COC(=O)c1[nH]c(C)c(C(C)=O)c1C)c1c(N)n(Cc2ccccc2)c(=O)[nH]c1=O | -22 | 4 | 8 | 3 | -18 | 7%
COc1cccc(-c2nc(C=O)cs2)c1 | 6 | 4 | -3 | 3 | 12 | -4%
COc1cc([N+](=O)[O-])cc(/C=N/NC(=O)c2cc(C)nc3ccccc23)c1O | -56* | -8 | -19 | 1 | -8 | -7%
CC(=O)c1cnc(-c2cccc(Cl)c2)s1 | 1 | -2 | -8 | 3 | -2 | -1%
